Experimental data from PubChem BioAssay (NCATS).
Values joined by “and” are separate entries in the source; they are usually repeats but may differ in a detail not shown here. Identical values can stand only once. Values without a mark were called inactive. Records with an inconclusive call do not appear. A call without a number means that no potency is given here. Active and inactive are the calls of the source. The call rests on the fitted dose curve; in most records, active means well fitted curve in the direction sought with a large enough effect; inconclusive means small, poorly fitted or top-dose-only effect, or another doubt; inactive means no such curve, though single readings can be large; an effect the other way counts as inactive or inconclusive.

What was measured:
[1] = Cell Viability - N2a (AID 540); settings: N2a mouse neuroblastoma cell viability; activity change, negative = cytotoxicity: at 92.2 µM (top of the series);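 further: cells exposed to compound for 40 h at 37 °C; nearly all actives have a fitted effect of over 45% in size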
Summary of the method: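 First, 1500 N2a cells per well incubate 5 hr at 37 °C; next, compounds are added and incubated 40 hr at 37 °C; finally CellTiter-Glo is added and luminescence read after 20 min, with AC50 derived by Hill modeling.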

[2] = Cell Viability - Renal Proximal Tubule (AID 545);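 further: cells exposed to compound for 40 hours; nearly all actives have a fitted effect of over 40% in size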
Summary of the method: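 Primary rat renal proximal tubule cells (1000/well) were treated with compounds for 40 hr at 37 °C in complete medium. Intracellular ATP was measured by CellTiter-Glo luminescence, and AC50 values came from Hill-equation fits of concentration-response data.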

[3] = Cellular Toxicity (caspase-3) Jurkat (AID 655); settings: Jurkat caspase-3 activation, luminescence; caspase-3 activation: at 92.2 µM (top of the series), DMSO = 0%, tamoxifen = 100%;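 further: cells exposed to compound for 16 h at 37 °C before reading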; further: potency means the concentration at half of the fitted maximal effect
Summary of the method: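 Jurkat cells (5000/well) in complete medium were treated with compounds for 16 hr at 37 °C, then Caspase-Glo 3/7 luminescence was read after 20 min at room temperature. Data normalized to DMSO (basal) and 100 uM tamoxifen (100%); AC50 from Hill fit.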

[4] = Cellular Toxicity (caspase-3) Renal Proximal Tubule (AID 667);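 further: cells exposed to compound for 16 hours at 37 °C before detection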
Summary of the method: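 Primary rat proximal tubule cells, 1000/well, 5 h plating at 37 °C, then compound 16 h at 37 °C. Caspase-Glo 3/7 reagent, 1 h RT, luminescence. Normalized to DMSO (basal) and 10 uM staurosporine (100%); Hill-fit AC50.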

[5] = MultiTox-Fluor Cytotoxicity Assay - LYMP1-001 - Dead Cells (AID 946)
Summary of the method: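 Seed 2500 LYMP1-001 cells/well, incubate 5 hr at 37 C; add compound, 16 hr at 37 C; add MultiTox-Fluor reagent, 60 min RT; read dead-cell fluorescence Ex/Em=485/520. Normalize to DMSO and 15 uM tetraoctylammonium bromide.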

[6] = Cell Viability - LYMP1-003 - Assay at 24 hr (AID 963)
Summary of the method: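 Acute toxicity in LYMP1-003 lymphoblastoid cells: 24 hr compound treatment at 37 C, ATP measured with CellTiter-Glo after 30 min at room temperature. AC50 derived by fitting the Hill equation to qHTS titrations.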

[7] = Cell Viability - LYMP2-009 (AID 968); further: nearly all actives have a fitted effect of over 55% in size
[8] = Cell Viability - LYMP2-011 (AID 969); further: nearly all actives have a fitted effect of over 60% in size
Summary of the method: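 Acute toxicity is scored as a concentration-dependent drop in intracellular ATP of a human lymphoblastoid line after 24 hr treatment. Values are AC50s modeled with the Hill equation.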

[9] = Cell Viability - LYMP2-019 (AID 973); further: nearly all actives have a fitted effect of over 55% in size
Summary of the method: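 Cells plated at 2500/well and allowed 5 hr at 37 C before compound addition. After 24 hr incubation, CellTiter-Glo reagent was added, plates sat 30 min at room temperature, and luminescence was recorded.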

[10] = Cell Viability - LYMP2-006 (AID 978); further: nearly all actives have a fitted effect of over 60% in size
Summary of the method: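 Human lymphoblastoid cells, 2500 per well, were preincubated 5 hr at 37 C, then exposed to compounds for 24 hr at 37 C in complete medium. Viability was read as intracellular ATP by CellTiter-Glo luminescence; AC50 from Hill-equation fits of qHTS concentration-response data.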

[11] = Cell Viability - LYMP2-010 (AID 981); further: nearly all actives have a fitted effect of over 55% in size
Summary of the method: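 Acute toxicity is scored as a concentration-dependent loss of cellular ATP in human lymphoblastoid cells after 24 hr compound exposure in complete medium. Tetraoctylammonium bromide is the positive control.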

[12] = Cell Viability - LYMP2-014 (AID 983); further: nearly all actives have a fitted effect of over 50% in size
Summary of the method: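 Decrease in intracellular ATP after 24 hr treatment at 37 C, measured by luciferase luminescence, indicated cytotoxicity. Concentration-response data were fitted with the standard Hill equation to give AC50.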

[13] = Cell Viability - LYMP2-020 (AID 986); further: nearly all actives have a fitted effect of over 55% in size
Summary of the method: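 Acute cytotoxicity in a human lymphoblastoid line is scored as a concentration-dependent fall in cellular ATP after 24 hr at 37 C in complete medium. The positive control is tetraoctylammonium bromide, and potency is given as Hill-fit AC50.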

[14] = qHTS assay for environmental chemicals that activate the Aryl hydrocarbon Receptor (AhR) signaling pathway (AID 651777); settings: 1A2-DRE human hepatoma cells, luciferase, 24 h; activation: hits give high values; further: nearly all actives have a fitted effect of over 15% in size; further: potency means the concentration at half of the fitted maximal effect
Summary of the method: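 Following a 24 hr incubation with test chemicals at 37 C and 5% CO2, 1A2-DRE human hepatoma cells received One-Glo reagent; after 30 min at room temperature, luciferase output reflected CYP1A2 induction via AhR.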

[15] = target: Peroxisome proliferator-activated receptor alpha (Homo sapiens) (UniProt Q07869); test: qHTS assay for small molecule agonists of the peroxisome proliferator-activated receptor alpha (PPARalpha) signaling pathway (AID 651778); settings: PathHunter PPARalpha complementation, chemiluminescence, 6 h; hits give high values
Summary of the method: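 Chemiluminescence from complemented enzyme reported PPARalpha activation in cells after 6 hr of compound treatment at 37 C. The detection reagent was incubated for 60 min at room temperature, and compounds were scored as agonists.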

[16] = qHTS assay for cell viability of the p53RE-bla HCT-116 cell line (AID 743292); further: nearly all actives have a fitted effect of over 55% in size
Summary of the method: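 After plating at 4,000 cells per well and a 5 h rest at 37 C, HCT-116 cells carrying p53RE-bla received test chemicals in DMSO. Sixteen hours later at 37 C, CellTiter-Glo was added and luminescence recorded following 30 min at room temperature.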

[17] = Cellular Toxicity (caspase-3) NIH 3T3 (AID 666);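 further: caspase signal read after 16 h compound exposure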
Summary of the method: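 Concentration-response qHTS in NIH 3T3 mouse fibroblasts scores caspase-3/7 activation as rising luminescence after 16 hr compound exposure. Signals are scaled between DMSO-only and 100 uM tamoxifen.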

[18] = Cell Viability - LYMP1-003 - Assay at 40 hr (AID 964); further: nearly all actives have a fitted effect of over 60% in size
Summary of the method: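 This qHTS cytotoxicity screen treats human lymphoblastoid cells (LYMP1-003) with compounds for 40 hr and quantifies cellular ATP via luciferase luminescence.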

[19] = Cell Viability - LYMP2-002 (AID 977);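 further: compound exposure lasted 24 h at 37 °C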
Summary of the method: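 Cytotoxicity is scored as concentration-dependent loss of cellular ATP in a human lymphoblastoid line after 24 hr compound treatment at 37 C. AC50 is obtained by modelling concentration-response data with the Hill equation.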

[20] = Cell Viability - LYMP2-022 (AID 987); further: nearly all actives have a fitted effect of over 55% in size
Summary of the method: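 Acute toxicity in a human lymphoblastoid line is scored as decreased intracellular ATP after 24 hr compound treatment at 37 C. ATP is measured by CellTiter-Glo luminescence; curves are fitted with the Hill equation to give AC50.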

Chain of Peroxisome proliferator-activated receptor alpha (Homo sapiens) (Q07869 whole entry, looked up): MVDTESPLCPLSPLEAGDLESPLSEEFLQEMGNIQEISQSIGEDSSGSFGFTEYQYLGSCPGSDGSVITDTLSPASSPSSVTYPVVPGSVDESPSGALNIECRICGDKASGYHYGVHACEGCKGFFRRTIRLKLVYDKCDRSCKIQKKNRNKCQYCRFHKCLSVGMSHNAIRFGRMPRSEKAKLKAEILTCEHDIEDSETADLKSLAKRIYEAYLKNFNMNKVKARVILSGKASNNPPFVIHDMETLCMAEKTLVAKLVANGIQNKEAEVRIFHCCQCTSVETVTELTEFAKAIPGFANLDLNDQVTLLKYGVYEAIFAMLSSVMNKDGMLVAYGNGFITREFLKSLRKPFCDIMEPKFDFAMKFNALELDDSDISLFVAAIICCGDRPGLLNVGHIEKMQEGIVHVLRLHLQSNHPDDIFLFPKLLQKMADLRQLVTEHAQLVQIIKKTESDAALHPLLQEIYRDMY

Cc1ccc2c(C)cccc2c1
Potency [1]: inactive
outcome [2]: inactive
caspase-3 activation [3]: -1.07%
outcome [4]: inactive
outcome [5]: inactive
outcome [6]: inactive
Potency [7]: inactive
Potency [8]: inactive
Potency [9]: inactive
Potency [10]: inactive
Potency [11]: inactive
Potency [12]: inactive
Potency [13]: inactive
activation [14]: -0.533%
max response [15]: 3.14%
Potency [16]: inactive

Nc1ccc(-c2ccccc2)cc1
Potency [1]: inactive
outcome [2]: inactive
caspase-3 activation [3]: 2.52%
Potency [17]: inactive
outcome [4]: inactive
outcome [5]: inactive
Potency [18]: inactive
Potency [7]: inactive
Potency [9]: inactive
Potency [19]: inactive
Potency [10]: inactive
Potency [11]: inactive
Potency [20]: inactive
activation [14]: 12.6%
max response [15]: -0.418%
Potency [16]: inactive

N#CCc1ccccc1
Potency [1]: inactive
outcome [2]: inactive
Potency [17]: inactive
outcome [6]: inactive
Potency [18]: inactive
Potency [8]: inactive
Potency [9]: inactive
Potency [19]: inactive
Potency [10]: inactive
Potency [11]: inactive
Potency [12]: inactive
Potency [13]: inactive
Potency [20]: inactive
activation [14]: -0.841%
max response [15]: 0.0396%

S=c1[nH]c2ccccc2[nH]1
Potency [1]: inactive
outcome [2]: inactive
Potency [17]: inactive
outcome [4]: inactive
outcome [6]: inactive
Potency [7]: inactive
Potency [8]: inactive
Potency [9]: inactive
Potency [19]: inactive
Potency [11]: inactive
Potency [12]: inactive
Potency [13]: inactive
Potency [20]: inactive
activation [14]: 1.98%
max response [15]: -5.62%
Potency [16]: inactive

Nc1cccc2ccccc12
Potency [1]: inactive
outcome [2]: inactive
Potency [3]: 25.1 µM (active)
Potency [17]: inactive
outcome [5]: inactive
outcome [6]: inactive
Potency [18]: inactive
Potency [19]: inactive
Potency [11]: inactive
Potency [12]: inactive
Potency [13]: inactive
Potency [14]: 44.7 µM (active)
max response [15]: -2.99%
Potency [16]: inactive

CCCCCCCCCCCCCl
Potency [1]: inactive
outcome [2]: inactive
Potency [17]: inactive
outcome [4]: inactive
outcome [5]: inactive
outcome [6]: inactive
Potency [18]: inactive
Potency [7]: inactive
Potency [8]: inactive
Potency [10]: inactive
Potency [12]: inactive
Potency [13]: inactive
activation [14]: 1.8%
max response [15]: -2.89%
Potency [16]: inactive

C1CC2OC2CC1C1CO1 (stereo not given)
Potency [1]: inactive
outcome [2]: inactive
Potency [17]: inactive
outcome [5]: inactive
outcome [6]: inactive
Potency [18]: inactive
Potency [7]: inactive
Potency [8]: inactive
Potency [9]: inactive
Potency [19]: inactive
Potency [11]: inactive
Potency [12]: inactive
Potency [13]: inactive
Potency [20]: inactive
activation [14]: 1.2% and -1.91%
max response [15]: -1.95% and -1.6%
Potency [16]: inactive

FC(Cl)(Cl)Cl
Potency [1]: inactive
outcome [2]: inactive
caspase-3 activation [3]: -0.152%
Potency [17]: inactive
outcome [4]: inactive
outcome [5]: inactive
outcome [6]: inactive
Potency [8]: inactive
Potency [9]: inactive
Potency [10]: inactive
Potency [12]: inactive
Potency [13]: inactive
Potency [20]: inactive
activation [14]: -1.34%
max response [15]: -4.74%
Potency [16]: inactive
